The results in this text go back to PubChem BioAssay (NCATS).

Assay [1] in a line: HPAF-II 24hr Apoptosis Induction qHTS against the NCATS CANVASS Library (AID 1347356). Put shortly:
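500 HPAF-II cells/well; compounds in 11-pnt qHTS; 24 h, 37 C/5% CO2; Caspase-Glo 3/7 added, 15 min RT dark; luminescence read. Doxorubicin control.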

A short description of assay [2]: HEK293 18hr Apoptosis Induction qHTS against the NCATS CANVASS Library (AID 1347357). Put shortly:
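Caspase-Glo 3/7 luminescence (15 min, room temperature) measured apoptosis after an 18-hour, 37 degrees C exposure of HEK293 cells (500 cells/well) to compounds in 11 points.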

Assay [3] is described as follows: HEK293 24hr Apoptosis Induction qHTS against the NCATS CANVASS Library (AID 1347359). Put shortly: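 HEK293 cells (500/well, DMEM + 10% FBS) were exposed to compounds in an 11-point series for 24 hours at 37 degrees C, then caspase-3/7 activity was read by Caspase-Glo DEVD luciferase luminescence after 15 min.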
Assay [4] in a line: HPAF-II 18hr Apoptosis Induction qHTS against the NCATS CANVASS Library (AID 1347360). The method in brief: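 Caspase-3/7 activation was measured with luminescent Caspase-Glo 3/7 reagent (15 min, RT) in HPAF-II cancer cells (500 cells/well). Before detection, cells had been treated for 18 h at 37 C with compounds (11 points).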
Assay [5] relates to NAD(P)H diaphorase (Clostridium kluyveri). Description: Diaphorse counterscreen qHTS: Assay Interference Panel against the NCATS CANVASS Library (AID 1347362). The method in brief: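 Clostridium kluyveri diaphorase in PBS with 0.01% Tween-20 was preincubated 15 min at room temperature in the dark with compounds (11-point series). Resorufin fluorescence (ex 525/20, em 598/25) was read 5 min after adding resazurin/NADH.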

The target of assay [6] is Luciferin 4-monooxygenase (Photinus pyralis) (UniProt P08659). The assay is described as follows: Firefly luciferase counterscreen qHTS: Assay Interference Panel against the NCATS CANVASS Library (AID 1347363). Further: series mostly up to about 57 µM. Put shortly: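 Purified P. pyralis luciferase was added to compounds (11-point series) preincubated 15 min at room temperature with substrate containing 0.013 mM D-luciferin and 0.013 mM ATP; luminescence was read after 5 min.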
Luciferin 4-monooxygenase (Photinus pyralis), sequence (P08659 whole entry, looked up): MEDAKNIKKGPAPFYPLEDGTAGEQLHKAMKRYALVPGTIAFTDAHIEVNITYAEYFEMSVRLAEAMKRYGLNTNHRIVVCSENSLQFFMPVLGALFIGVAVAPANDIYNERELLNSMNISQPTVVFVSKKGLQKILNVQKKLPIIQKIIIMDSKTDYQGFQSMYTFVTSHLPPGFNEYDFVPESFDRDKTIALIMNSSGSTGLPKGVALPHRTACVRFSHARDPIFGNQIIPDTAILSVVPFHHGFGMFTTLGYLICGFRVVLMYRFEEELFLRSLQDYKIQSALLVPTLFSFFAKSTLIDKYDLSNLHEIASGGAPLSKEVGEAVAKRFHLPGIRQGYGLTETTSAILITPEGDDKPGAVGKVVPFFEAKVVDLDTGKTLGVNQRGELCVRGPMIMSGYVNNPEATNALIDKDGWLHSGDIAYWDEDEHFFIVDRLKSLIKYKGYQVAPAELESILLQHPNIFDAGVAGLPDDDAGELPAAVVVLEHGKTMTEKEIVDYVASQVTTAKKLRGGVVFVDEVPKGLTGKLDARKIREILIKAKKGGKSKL

Assay [7] can be described thus: KB-3-1 Cancer Cell Toxicity qHTS against the NCATS CANVASS Library (AID 1347366). Further: nearly all actives have a fitted effect of over 75% in size. Put shortly: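 CellTiter-Glo luminescence measured viability after 72 h at 37C. KB-3-1 cells were seeded at 500 per well in DMEM/10% FBS.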
Assay [8] in a line: qHTS for ATAD5 Agonist screened against the NCATS CANVASS Library (AID 1347367).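 Further: luciferase reporter driven by ATAD5 which rises upon DNA damage.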 Put shortly:
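Genotoxicity via ATAD5-luciferase luminescence after 16 h compound exposure (11-point series) at 37C in HEK293T-ATAD5 cells. CellTiter-Fluor viability read precedes the luminescence read; MMS serves as positive control.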

Assay [9] can be described thus: G06 Cancer Cell Toxicity qHTS against the NCATS CANVASS Library (AID 1347368). Further: nearly all actives have a fitted effect of over 60% in size. Further: potency means the concentration at half of the fitted maximal effect. The method in brief:
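ATP luminescence (CellTiterGlo) readout of cytotoxicity. Canine G06 glioma cells, 500/well, 72 hr incubation at 37C with compounds; bortezomib titration served as control.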

Assay [10] in a line: MCF7 Cancer Cell Toxicity qHTS against the NCATS CANVASS Library (AID 1347369). The method in brief:
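Cytotoxicity was measured as CellTiterGlo luminescence (ATP) after 72 h at 37 °C. The cells were MCF7 at 500 per well, with an 11-point compound concentration series.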

The nature of assay [11]: qHTS for ATAD5 Antagonist screened against the NCATS CANVASS Library (AID 1347370). Further: nearly all actives have a fitted effect of over 65% in size. Further: potency means the concentration at half of the fitted maximal effect. The method in brief:
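HEK293T-ATAD5 luc reporter, 2000 cells/well; 5hr attach; cpd + 10 uM 5-FUrd; 16hr 37C, 5% CO2. Readouts: CellTiter-Fluor fluorescence (1hr), then Amplite luciferase luminescence (30min RT).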

Assay [12] in a line: J3T Cancer Cell Toxicity qHTS against the NCATS CANVASS Library (AID 1347371). Further: potency means the concentration at half of the fitted maximal effect. Put shortly: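 Dog glioma J3T, 500 cells/well; cpd 11-pt qHTS; 72 hr, 37C/5% CO2; CellTiterGlo ATP luminescence readout.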
The target of assay [13] is Nuclear receptor subfamily 1 group I member 3 (Homo sapiens) (UniProt Q14994). The assay is described as follows: qHTS for Constitutive Androstane Receptor (CAR) Antagonist screened against the NCATS CANVASS Library (AID 1347372).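 Further: cells stimulated with 50 nM CITCO agonist so inhibition reflects antagonism; series mostly up to about 46 µM.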 Put shortly:
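Cells were seeded and left 4hr to attach, then received compound at 11 concentrations and 50 nM CITCO. Following 24hr incubation, fluorescence viability and luciferase luminescence were read sequentially.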

For assay [14] the target is unchanged. Description: qHTS for Constitutive Androstane Receptor (CAR) Agonist screened against the NCATS CANVASS Library (AID 1347373).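 Further: every well also contained 1.5 µM PK11195 alongside the test compound.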 Put shortly: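 Luciferase read-out (ONE-Glo, 30 min RT) of CYP2B6-2.2kb promoter activity in double-stable HepG2-hCAR cells after 24hr compound exposure with 1.5uM PK11195 present; viability measured first by CellTiter-Fluor.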
A short description of assay [15]: 10-beta competent E. coli microbial cell viability qHTS against the NCATS CANVASS Library (AID 1347376). Further: series mostly up to about 46 µM. The method in brief: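 Luminescence from BacTiter-Glo ATP detection served as the viability read-out; bacteria (0.2 OD) had been incubated overnight at 37C with pin-transferred compounds at 11 concentrations.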
Assay [16] is described as follows: qHTS for H2AX Agonists against the NCATS CANVASS Library (AID 1347378). The method in brief:
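Phospho-H2AX (S139) in CHO-K1 lysates measured by HTRF, reported as 665/615 nm emission ratio after 24 hr antibody incubation at room temperature. Cells were first treated with a compound series for 3 hr at 37C (0.76% DMSO final).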

A short description of assay [17]: qHTS for Inflammasome Signaling Inhibitors: IL-1-beta AlphaLISA screen against the NCATS CANVASS Library (AID 1347379).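 Further: human THP-1 cells primed with LPS then triggered with ATP.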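 On Potency: secreted IL-1B measured as AlphaLISA emission at 615 nm; potency means the concentration at half of the fitted maximal effect.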 Put shortly: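 THP-1, 1 hr compound pre-incubation, then LPS 250 ng/mL + ATP 1.25 mM (final); 16 hr total with compound; IL-1B AlphaLISA, ex 680/em 615 nm; 11-point qHTS, up to 57.5 uM final.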
Assay [18] can be described thus: Inflammasome Signaling qHTS Counterscreen: IL-1-beta AlphaLISA counterscreen against the NCATS CANVASS Library (AID 1347381).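 Further: cell-free check with purified IL-1β in medium and no THP-1 cells; series mostly up to about 57 µM.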 The method in brief:
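Here, no cellular stimulation occurs; compounds in an 11-point series meet 4 pg purified IL-1-beta directly. Bead-based AlphaLISA detection follows (1 h acceptor/antibody, then 30 min donor, dark, room temperature), with excitation at 680 nm.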

Assay [19] is described as follows: Cytotoxicity qHTS for assessment of Hepg2 cells membrane integrity screened against the NCATS CANVASS Library (AID 1347387). The method in brief: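 LDH release read by fluorescence (560 nm ex/590 nm em) after CytoTox-ONE addition and 10 min RT; signal tracks lysed cells. HepG2, 2000 cells/well, plated overnight; compound 5 hr, 37C, 5% CO2, final 0.59 nM - 46 uM, 11 points.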

A short description of assay [20]: Viability qHTS for inhibitors of the SERCaMP assay screened against the NCATS CANVASS Library (AID 1347400). Further: series mostly up to about 92 µM; nearly all actives have a fitted effect of over 70% in size. Put shortly: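 CellTiter-Glo luminescence readout after 48 h compound exposure (11-pnt qHTS series) of SH-SY5Y-GLuc SERCaMP MJH297 cells seeded at 1000 cells/well; bortezomib positive control.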

Molecules are shown by their SMILES. Inconclusive results are not listed. The source made the active and inactive calls. The call rests on the fitted dose curve; in most records, active means well fitted curve in the direction sought with a large enough effect; inconclusive means small, poorly fitted or top-dose-only effect, or another doubt; inactive means no such curve, though single readings can be large; an effect the other way counts as inactive or inconclusive.

Nuclear receptor subfamily 1 group I member 3 (Homo sapiens), sequence (Q14994 whole entry, looked up): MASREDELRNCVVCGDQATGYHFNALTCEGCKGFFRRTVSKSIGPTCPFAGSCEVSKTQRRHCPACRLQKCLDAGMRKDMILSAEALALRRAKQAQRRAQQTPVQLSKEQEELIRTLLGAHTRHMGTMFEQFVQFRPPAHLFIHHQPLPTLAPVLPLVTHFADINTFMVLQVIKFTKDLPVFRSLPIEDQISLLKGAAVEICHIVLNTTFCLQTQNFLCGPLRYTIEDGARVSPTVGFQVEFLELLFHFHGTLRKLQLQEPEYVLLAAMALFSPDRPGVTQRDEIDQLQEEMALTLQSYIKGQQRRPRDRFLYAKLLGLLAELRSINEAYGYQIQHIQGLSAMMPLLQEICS

On to `CC(=O)c1c(C)cc2c(c1O)C(=O)c1c(O)cc(O)cc1C2=O`, for which the outcome in assay [1], in assay [15], in assay [18] and in [19] was inactive. Moreover, the Potency entry in assay [2], in assay [3], in assay [4], in assay [5], in assay [6] and in assay [7] was “inactive” each time. Besides, the Potency result in assay [8], in [9], in [10], in assay [11], in [12] and in assay [13] was “inactive” each time. For the same compound, the Potency entry in assay [14], in assay [16], in assay [17] and in [20] was “inactive” throughout.

Consider `C/C=C/C(=O)C1(O)CC2CC(C(=O)O)CC(C)C2C1C1=C2C(=O)NC(=O)C2=C(CCCCC)C(C)O1` (stereo unspecified), for which the call in [1], in [15] and in assay [18] was inactive. Further, the Potency result in [2], in assay [3], in [4], in assay [5], in assay [6] and in assay [8] was “inactive” each time. Further, the Potency entry in assay [10], in assay [13], in assay [14] and in assay [16] was “inactive” throughout. Moreover, the Potency in assay [9] is 11.8 µM (active); in [11] it was 16.6 µM (active); in [12], 20.9 µM (active); in assay [17], 19.3 µM (active).

Consider `CCCc1c2c([nH]c(=O)c1C)C(=O)c1[nH]c(=O)c(C)c(CCC)c1C2=O`, for which the compound was called inactive in [1], in [15], in [18] and in assay [19]. Besides, the Potency result in [2], in [3], in assay [4], in [6], in assay [7] and in assay [8] was “inactive” throughout. Besides, the Potency result in assay [10], in assay [11], in assay [12], in assay [14], in assay [17] and in assay [20] was “inactive” in each case.

For `CO[C@@H](C[C@@H](C)[C@@H](O)/C=C/C=C/CNC(=O)C(C)(C)[C@H](O)\C(C)=C/C=C\C=C\Cc1cnco1)[C@]1(O)[C@@H](C)C(=O)N(C)[C@@]12COC2=O`, the compound was classed as inactive in [1], in assay [15], in assay [18] and in [19]. For the same compound, the Potency result in assay [2], in [3], in assay [4], in assay [5], in assay [6] and in assay [7] was “inactive” in each case. Moreover, the Potency result in assay [8], in [9], in assay [10], in assay [11], in assay [12] and in assay [13] was “inactive” in each case. Also, the Potency entry in assay [14], in assay [16], in assay [17] and in assay [20] was “inactive” in each case.

Consider `CN1CC[C@]23c4ccccc4N[C@H]1[C@]21CCN(C)[C@H]3Nc2ccccc21`, for which the result in assay [1], in [15], in [18] and in assay [19] was inactive. Further, the Potency entry in assay [2], in assay [3], in assay [4], in assay [5], in assay [6] and in [7] was “inactive” throughout. The Potency entry in assay [8], in [9], in assay [10], in assay [11], in [12] and in [13] was “inactive” in each case. Further, the Potency entry in assay [14], in assay [16], in assay [17] and in [20] was “inactive” in each case.

For `COC(=O)c1cc2cc3c(c(O)c2c(=O)o1)OC1(CC3)CC2=C(O1)C(=O)c1c(O)c(OC)cc(OC)c1C2=O` (stereo unspecified), the result in assay [1], in [15], in assay [18] and in assay [19] was inactive. Moreover, the Potency result in [2], in [3], in [4], in assay [6], in [8] and in assay [11] was “inactive” each time. Moreover, the Potency entry in assay [12], in assay [13] and in assay [14] was “inactive” each time.
